GPR151 ag = activators of human GPR151, primary screen, cell-based, PathHunter beta-arrestin, luminescence | PathHunter beta-arrestin GPR151 cells | activation, % at 11.2 µM | 1% of 650,000 active | AID 1508602, 2020; in the data active = activation above about 4.9%;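 note: 0% = median of compound wells and 100% = cells with positive control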
Target sequence (Q8TDV0 whole entry, looked up): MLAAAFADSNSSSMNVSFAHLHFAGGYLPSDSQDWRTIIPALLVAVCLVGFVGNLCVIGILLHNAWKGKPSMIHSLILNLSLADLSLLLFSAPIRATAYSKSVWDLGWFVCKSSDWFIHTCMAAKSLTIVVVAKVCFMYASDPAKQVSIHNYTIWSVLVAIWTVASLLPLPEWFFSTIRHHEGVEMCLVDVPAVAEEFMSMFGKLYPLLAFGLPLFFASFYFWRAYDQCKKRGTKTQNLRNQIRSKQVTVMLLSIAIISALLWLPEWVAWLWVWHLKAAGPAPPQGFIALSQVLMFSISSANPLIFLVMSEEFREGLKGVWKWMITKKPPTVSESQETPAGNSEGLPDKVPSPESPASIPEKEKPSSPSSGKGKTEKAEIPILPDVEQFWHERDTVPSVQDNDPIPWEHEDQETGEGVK
TEAD-YAP inh = TEAD-YAP interaction inhibition, primary screen, TEAD-YAP interaction inhibitor project, luminescence, HEK-TIYL cells | inhibition, % at 9.12 µM | 1.4% of 640,000 active | TEAD-Gal4/YAP UAS-luciferase luminescence | AID 1259422, 2018; in the data active = inhibition above about 32%;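 note: 0% = median of test compound wells and 100% = reference inhibitor wells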
MITF primary = MITF inhibitors, primary screen, biochemical, AlphaScreen, human; AID 1259374, 2018; inhibition, % at 2.6 µM; Microphthalmia-associated transcription factor (Homo sapiens), O75030; 0.91% of 650,000 active; AlphaScreen MITF homodimerization, bead proximity signal; in the data active = inhibition above about 50%;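 note: 0% = vehicle wells with protein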
FBW7 act = FBW7 E3 ligase activators, primary screen, biochemical, AlphaScreen, human. normalized activity (activation), % at 26.1 µM. F-box/WD repeat-containing protein 7 (Homo sapiens), Q969H0. 0.13% of 650,000 active. AlphaScreen FBW7–phospho-cyclin E peptide binding, activator screen; in the data active = normalized activity above about 1.9%;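 note: purified mutant Fbw7 with reduced substrate affinity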
An asterisk follows results filed as active; ! = a repeat was not active. In the library only some 3.5% were active in any assay of this set; here they are far more common.

For CC1CCN(c2ccc(C(F)(F)F)cn2)CC1 the results were GPR151 ag 0.4, TEAD-YAP inh 7.9, MITF primary -5.4 and FBW7 act 0.2.
`O=C(Nc1ccc(S(=O)(=O)NCc2cccnc2)cc1)c1ccco1` gave GPR151 ag -0.2, TEAD-YAP inh 13.9, MITF primary 6.1 and FBW7 act 2.1*.
For c1cncc(CNc2nc(N3CCC(N4CCOCC4)CC3)nc3c2ncn3-c2ccsc2)c1 the results were GPR151 ag -0.4, TEAD-YAP inh 9.1, MITF primary 8.9 and FBW7 act -0.4.
`COC(=O)c1ccc(C(=O)OC)c(NC(=O)CCN2C(=O)c3ccccc3C2=O)c1` gave GPR151 ag 0.5, TEAD-YAP inh -1.3, MITF primary -6.7 and FBW7 act -0.1.
COc1cc(OC)c(OC)cc1/C=C1\NC(=S)N(c2ccccc2)C1=O was read as GPR151 ag -0.8, TEAD-YAP inh -3.3, MITF primary -0.6 and FBW7 act -0.1.
For O=[N+]([O-])c1ccc(Nc2ccccc2Cl)c([N+](=O)[O-])c1 the results were GPR151 ag 2.3, TEAD-YAP inh 2.5, MITF primary 10.7 and FBW7 act -0.2.
c1ccc(CNc2ccnc3c(-c4ccc5c(c4)OCO5)cnn23)nc1 was read as GPR151 ag -1.0, TEAD-YAP inh 2.5, MITF primary 6.3 and FBW7 act 1.9*.
Screening CCc1ccc(-c2nc(CSCC(=O)N3CCN(c4ccccn4)CC3)c(C)o2)cc1 returned GPR151 ag 0.0, TEAD-YAP inh 35.1*, MITF primary 3.4 and FBW7 act -0.6.
Screening CC(C)Oc1ccc(Br)cc1C(=O)N/N=C/c1ccco1 returned GPR151 ag 0.6, TEAD-YAP inh 38.5*, MITF primary -1.9 and FBW7 act 0.0.
CC1CN(Cc2ccccc2[N+](=O)[O-])CC(C)O1 (stereo not drawn) was read as GPR151 ag -0.9, TEAD-YAP inh -0.6, MITF primary 39.5 and FBW7 act -0.3.
For CCc1ccc(-c2cn3ccc(C)cc3n2)cc1 the results were GPR151 ag -6.4, TEAD-YAP inh 96.4*, MITF primary 4.7 and FBW7 act 0.7.
`CC1CCCCN1c1nc(Cl)nc(N2CCCCC2C)n1` (stereo not drawn) gave GPR151 ag -0.8, TEAD-YAP inh -1.6, MITF primary -10.6 and FBW7 act 0.0.
For Cc1ccccc1OCC(=O)Nc1sc2c(c1C#N)CCCC2 the results were GPR151 ag 3.6, TEAD-YAP inh -3.8, MITF primary -1.2 and FBW7 act -0.2.
For COc1cc(N2CCOCC2)ccc1/C=C1\C(=O)NC(=O)N(Cc2ccco2)C1=O the results were GPR151 ag 0.4, TEAD-YAP inh -5.7, MITF primary 65.6* and FBW7 act -0.4.
NC(=O)c1ccc(NC(=O)CSc2nnc(-c3ccc(Cl)cc3)n2N)cc1 was read as GPR151 ag 0.2, TEAD-YAP inh 5.5, MITF primary 2.5 and FBW7 act 0.0.
Screening CCCC(=O)NC(c1ccc(OC)c(OC)c1)c1ccc2cccnc2c1O (stereo not drawn) returned GPR151 ag 0.1, TEAD-YAP inh 87.5*, MITF primary 45.4 and FBW7 act -1.6.
CCc1ccc2oc(-c3ccc(NC(=O)c4ccc5c(c4)OCCO5)cc3)nc2c1 was read as GPR151 ag -0.2, TEAD-YAP inh 39.3*, MITF primary -3.4 and FBW7 act 0.5.
CSC1SC[C@H]2C(=O)N(C)[C@@H](C(C)C)C(=O)OC[C@@H](NC(=O)c3cnc4ccccc4n3)C(=O)N[C@@H](C)C(=O)N(C)[C@H]1C(=O)N(C)[C@@H](C(C)C)C(=O)OC[C@@H](NC(=O)c1cnc3ccccc3n1)C(=O)N[C@@H](C)C(=O)N2C (stereo partly drawn) was read as GPR151 ag 1.2, TEAD-YAP inh 95.7*, MITF primary -6.3 and FBW7 act 0.1.
For COc1ccc(N(/C=C2\Sc3ccccc3C2=O)C(=O)c2ccccc2)cc1 the results were GPR151 ag -9.2, TEAD-YAP inh 54.3*, MITF primary -3.8 and FBW7 act -0.1.
Screening O=C(Nc1ccccc1C(=O)NCc1ccccc1)c1ccc(CN2CCOCC2)cc1 returned GPR151 ag -0.6, TEAD-YAP inh 51.6*, MITF primary -6.7 and FBW7 act 0.0.
CCn1ncc(C2=NOC(C(=O)NCc3ccco3)C2)c1C (stereo not drawn) was read as GPR151 ag -0.5, TEAD-YAP inh 44.8*, MITF primary -19.9 and FBW7 act 0.1.
`CCN(CC)CCNC1CCN(c2ccc(NC(=O)c3cccc(Cl)c3)cc2)CC1` gave GPR151 ag 1.2, TEAD-YAP inh -34.6, MITF primary 14.4 and FBW7 act -0.1.
For O=C(Nc1nccs1)c1cc([N+](=O)[O-])ccc1Cl the results were GPR151 ag -0.6, TEAD-YAP inh 44.6*, MITF primary 6.9 and FBW7 act 0.2.
For Cc1ccc(COc2ccccc2/C=C2/C(=O)ON=C2c2ccccc2)cc1 the results were GPR151 ag -1.0, TEAD-YAP inh -42.9, MITF primary 54.1* and FBW7 act 0.1.
For Cc1ccc(C(=O)Nc2ccc(Sc3ccccc3)cc2)cc1S(=O)(=O)N1CCOCC1 the results were GPR151 ag 0.5, TEAD-YAP inh 35.6*, MITF primary 15.8 and FBW7 act 0.0.
`CCc1c(Cc2[nH]c(C)c(C(C)=O)c2C)[nH]c(C(=O)O)c1C` gave GPR151 ag -1.8, TEAD-YAP inh 8.5, MITF primary -146.2 and FBW7 act 15.0*.
For O=C(Nc1ccc(-c2cscn2)cc1)C1CCCN(Cc2ccsc2)C1 (stereo not drawn) the results were GPR151 ag 0.7, TEAD-YAP inh -0.4, MITF primary 5.8 and FBW7 act -0.1.
For CC(C)C(=O)NC(c1ccc([N+](=O)[O-])cc1)c1ccc2cccnc2c1O (stereo not drawn) the results were GPR151 ag -1.7, TEAD-YAP inh 80.8*, MITF primary 34.6 and FBW7 act -0.9.
CC(C)(C)c1ccc(-c2nc(-c3ccccc3)no2)cc1 was read as GPR151 ag 0.7, TEAD-YAP inh 77.2*, MITF primary 0.0 and FBW7 act 0.1.
Screening CCOC(=O)c1oc2ccccc2c1NC(=O)C1CCN(S(=O)(=O)c2ccc(C)cc2)CC1 returned GPR151 ag -1.8, TEAD-YAP inh 35.4*, MITF primary 16.4 and FBW7 act 0.7.
For COc1cc(/C=C2/C(=O)ON=C2c2ccc(Cl)cc2)ccc1O the results were GPR151 ag 1.9, TEAD-YAP inh 6.3, MITF primary 60.8* and FBW7 act -0.1.
COc1ccc(OC)c(NC(=S)NCCC(C)C)c1 was read as GPR151 ag -2.8, TEAD-YAP inh -5.2, MITF primary -3.4 and FBW7 act 0.7.
